# According to PubChem BioAssay (Tox21):
# Results filed as inconclusive are left out. Calls of active or inactive are those of the source. Calls come from the whole dose curve; as a rule, active = well fitted curve in the direction sought with a large enough effect in the repeat runs; inconclusive = weak or mixed curves; inactive = no such curve, though single readings can be large; an effect the other way counts as inactive or inconclusive.
# Biological target: Cytochrome P450 2C9 (Homo sapiens) (UniProt P11712)
# Sequence (P11712 whole entry, looked up): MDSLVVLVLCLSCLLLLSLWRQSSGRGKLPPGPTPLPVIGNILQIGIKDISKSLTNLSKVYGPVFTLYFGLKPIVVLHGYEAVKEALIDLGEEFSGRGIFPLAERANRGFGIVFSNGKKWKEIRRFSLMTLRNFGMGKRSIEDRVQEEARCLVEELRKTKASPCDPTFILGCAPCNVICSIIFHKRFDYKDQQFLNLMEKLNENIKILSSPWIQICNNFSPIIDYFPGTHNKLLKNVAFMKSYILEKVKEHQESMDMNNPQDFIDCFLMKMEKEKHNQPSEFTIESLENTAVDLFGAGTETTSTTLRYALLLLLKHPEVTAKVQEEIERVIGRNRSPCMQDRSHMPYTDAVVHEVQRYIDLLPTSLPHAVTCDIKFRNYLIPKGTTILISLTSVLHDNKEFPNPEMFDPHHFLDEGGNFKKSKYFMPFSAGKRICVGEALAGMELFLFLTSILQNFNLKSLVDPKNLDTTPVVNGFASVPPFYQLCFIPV
# Assay: Cytochrome P450 Family 2 Subfamily C Member 9 (CYP2C9) small molecule antagonists: luciferase reporter qHTS assay (AID 1671198)
# Details: P450-Glo CYP2C9 enzyme assay, luciferin luminescence; series mostly up to 115 µM; activity change, negative = inhibition: at the top concentration
# Summary of the method: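 Enzyme-substrate mix preincubated with compound 10 min at room temperature; reaction started with NADPH regeneration solution, 1 h 37C. Luminescent luciferin product read after 20 min detection reagent.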
# % is set by controls: 0 for no effect and ±100 for the full control effect; potency is the fitted concentration of half-maximal effect.
# Note: nearly all actives have a fitted effect of over 50% in size.
SMILES,"activity change, negative = inhibition",Potency
C=C[Si]1(C)O[Si](C)(C=C)O[Si](C)(C=C)O[Si](C)(C=C)O1 (stereo not drawn),-18.9% (inactive),
Cc1ccccc1CCO,-2.65% (inactive),
c1ccc(CN(Cc2ccccc2)Cc2ccccc2)cc1,,31.7 µM (active)
N#Cc1ccc(CC(=O)c2cccc(C(F)(F)F)c2)cc1,,35.6 µM (active)
COc1cc(CNC(=O)CCCC/C=C/C(C)C)ccc1O,,9.77 µM (active)
COc1ccc(CN(CCN(C)C)c2ncccn2)cc1,0.965% [at 53 µM] (inactive),
O=C(C1CCCCC1)N1CC(=O)N2CCCc3ccccc3C2C1 (stereo not drawn),,13.8 µM (active)
CC(C)C/C=C(\C=O)c1ccccc1,,35.6 µM (active)
CC(C)CCCCCOC(=O)CS,,71 µM (active)
COc1ccc(C(=O)c2ccc(C)cc2)c(O)c1,,22.7 µM (active)
Clc1nc2ccccc2nc1Cl,-6.28% (inactive),
c1ccc(CCNc2nc(-c3ccccc3)cs2)cc1,,6.92 µM (active)
CCc1ccc(C(=O)C(C)CN2CCCCC2)cc1 (stereo not drawn),2.23% [at 53 µM] (inactive),
O=C(Cl)c1ccc(F)c(Cl)c1,-17.4% (inactive),
O=C(OC1C[C@H]2CC[C@@H](C1)[N+]21CCCC1)C(O)(c1ccccc1)c1ccccc1 (stereo partly drawn),-6.29% [at 53 µM] (inactive),
Cc1ccc2ccccc2c1[N+](=O)[O-],-2.85% (inactive),
C[C@H]1C[C@H]2[C@@H]3CCC4=CC(=O)C=C[C@]4(C)[C@@]3(F)[C@@H](O)C[C@]2(C)[C@@]1(O)C(=O)COP(=O)(O)O,-7.37% (inactive),
CCN(CC)CC(=O)OCC(=O)[C@@]1(O)CC[C@H]2[C@@H]3CCC4=CC(=O)CC[C@]4(C)[C@H]3[C@@H](O)C[C@@]21C,-11.8% [at 53 µM] (inactive),
O=C(O)c1ccc2c(c1)nc(C(=O)NC1CCN(C3CC3)CC1)n2Cc1cc(-c2ccc(Cl)s2)on1,-6.17% [at 23.6 µM] (inactive),
O=C(O)c1cc(C(=O)O)cc([N+](=O)[O-])c1,-14.8% (inactive),
O=C(Nc1ccccc1)c1cc([N+](=O)[O-])ccc1Cl,,31.7 µM (active)
CCCCCC1CCC(=O)O1 (stereo not drawn),,89.4 µM (active)
C[C@H](CN1CCCC1)C(=O)c1ccc(C(F)(F)F)cc1,2.36% [at 53 µM] (inactive),
Cc1cc(C)c(C)c(O)c1,0.143% (inactive),
COc1ccc(/C=C/S(=O)(=O)NC(=O)c2ccc(C)cc2Cl)cc1,,17.8 µM (active)

# Biological target: Cytochrome P450 1A2 (Homo sapiens) (UniProt P05177)
# Sequence (P05177 whole entry, looked up): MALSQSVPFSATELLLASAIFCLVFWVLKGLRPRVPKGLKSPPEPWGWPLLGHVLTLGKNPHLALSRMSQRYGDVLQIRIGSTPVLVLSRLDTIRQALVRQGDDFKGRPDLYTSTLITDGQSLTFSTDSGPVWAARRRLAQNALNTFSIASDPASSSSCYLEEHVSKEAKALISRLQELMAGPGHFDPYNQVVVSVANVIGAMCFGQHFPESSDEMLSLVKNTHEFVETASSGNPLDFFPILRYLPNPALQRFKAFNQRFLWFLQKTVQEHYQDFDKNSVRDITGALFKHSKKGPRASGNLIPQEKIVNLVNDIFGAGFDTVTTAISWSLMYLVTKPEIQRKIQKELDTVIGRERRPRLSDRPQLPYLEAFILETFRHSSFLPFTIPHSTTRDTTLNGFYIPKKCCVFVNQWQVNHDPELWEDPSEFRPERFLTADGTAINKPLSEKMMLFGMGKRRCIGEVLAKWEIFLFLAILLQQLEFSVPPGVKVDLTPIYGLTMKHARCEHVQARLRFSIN
# Assay: Cytochrome P450 Family 1 Subfamily A Member 2 (CYP1A2) small molecule antagonists: luciferase reporter qHTS assay (AID 1671199)
# Details: P450-Glo CYP1A2 enzyme, luciferin luminescence, 1 h; series mostly up to 115 µM; activity change, negative = inhibition: at the top concentration
# Summary of the method: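 Steps: enzyme-substrate mix dispensed; test compounds and furafylline control pinned in; 10 min room temperature; NADPH regeneration solution added, 1 h; reaction stopped with luciferin detection reagent; luminescence read after 20 min.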
SMILES,Potency,"activity change, negative = inhibition"
Nc1ccccc1Nc1ccccc1,7.12 µM (active),
Cc1ccccc1CCO,,-18.4% (inactive)
c1ccc(CN(Cc2ccccc2)Cc2ccccc2)cc1,20 µM (active),
N#Cc1ccc(CC(=O)c2cccc(C(F)(F)F)c2)cc1,25.2 µM (active),
Cc1cc(N)n(-c2ccccc2)n1,39.9 µM (active),
COc1cc(CNC(=O)CCCC/C=C/C(C)C)ccc1O,30.9 µM (active),
CCc1c(C)[nH]c2c1C(=O)C(CN1CCOCC1)CC2 (stereo not drawn),,-8.69% [at 53 µM] (inactive)
O=C(C1CCCCC1)N1CC(=O)N2CCCc3ccccc3C2C1 (stereo not drawn),,-7.07% [at 53 µM] (inactive)
CC(C)C/C=C(\C=O)c1ccccc1,39.9 µM (active),
CC(CN=Cc1ccccc1O)N=Cc1ccccc1O (stereo not drawn),20 µM (active),
CC(C)CCCCCOC(=O)CS,,-23.8% (inactive)
Cc1ccc(S(=O)(=O)NC(=O)NC2CCCC2)cc1,,-3.96% [at 53 µM] (inactive)
CC1(COc2ccc(CC3SC(=O)NC3=O)cc2)CCCCC1 (stereo not drawn),,-14.7% [at 53 µM] (inactive)
COc1ccc(C(=O)c2ccc(C)cc2)c(O)c1,20.2 µM (active),
Clc1nc2ccccc2nc1Cl,5.09 µM (active),
c1ccc(CCNc2nc(-c3ccccc3)cs2)cc1,2.29 µM (active),
CCc1ccc(C(=O)C(C)CN2CCCCC2)cc1 (stereo not drawn),,-14.6% [at 53 µM] (inactive)
O=C(Cl)c1ccc(F)c(Cl)c1,,-14.6% (inactive)
O=C(OC1C[C@H]2CC[C@@H](C1)[N+]21CCCC1)C(O)(c1ccccc1)c1ccccc1 (stereo partly drawn),,13% [at 53 µM] (inactive)
Cc1ccc2ccccc2c1[N+](=O)[O-],2.52 µM (active),
C[C@H]1C[C@H]2[C@@H]3CCC4=CC(=O)C=C[C@]4(C)[C@@]3(F)[C@@H](O)C[C@]2(C)[C@@]1(O)C(=O)COP(=O)(O)O,,-11.7% (inactive)
CC(=O)OCC(=O)[C@@]1(O)CC[C@H]2[C@@H]3CCC4=CC(=O)C=C[C@]4(C)[C@@]3(F)[C@@H](O)C[C@@]21C,,2.8% [at 53 µM] (inactive)
CCN(CC)CC(=O)OCC(=O)[C@@]1(O)CC[C@H]2[C@@H]3CCC4=CC(=O)CC[C@]4(C)[C@H]3[C@@H](O)C[C@@]21C,,1.39% [at 53 µM] (inactive)
O=C(O)c1ccc2c(c1)nc(C(=O)NC1CCN(C3CC3)CC1)n2Cc1cc(-c2ccc(Cl)s2)on1,,0.996% [at 23.6 µM] (inactive)
Cc1cc(SC2=C(O)C[C@@](CCc3ccc(N)cc3)(C(C)C)OC2=O)c(C(C)(C)C)cc1CO,,-12.2% (inactive)
O=C(Nc1ccccc1)c1cc([N+](=O)[O-])ccc1Cl,7.96 µM (active),
CCOCCn1c(N2CCCN(C)CC2)nc2ccccc21,,1.9% [at 53 µM] (inactive)
Sc1nc(S)nc(S)n1,,-13.6% [at 53 µM] (inactive)
Cc1cc(C)c(C)c(O)c1,31.7 µM (active),
COc1ccc(/C=C/S(=O)(=O)NC(=O)c2ccc(C)cc2Cl)cc1,,13% (inactive)

# Biological target: Voltage-gated inwardly rectifying potassium channel KCNH2 (Homo sapiens) (UniProt Q12809)
# Sequence (Q12809 whole entry, looked up): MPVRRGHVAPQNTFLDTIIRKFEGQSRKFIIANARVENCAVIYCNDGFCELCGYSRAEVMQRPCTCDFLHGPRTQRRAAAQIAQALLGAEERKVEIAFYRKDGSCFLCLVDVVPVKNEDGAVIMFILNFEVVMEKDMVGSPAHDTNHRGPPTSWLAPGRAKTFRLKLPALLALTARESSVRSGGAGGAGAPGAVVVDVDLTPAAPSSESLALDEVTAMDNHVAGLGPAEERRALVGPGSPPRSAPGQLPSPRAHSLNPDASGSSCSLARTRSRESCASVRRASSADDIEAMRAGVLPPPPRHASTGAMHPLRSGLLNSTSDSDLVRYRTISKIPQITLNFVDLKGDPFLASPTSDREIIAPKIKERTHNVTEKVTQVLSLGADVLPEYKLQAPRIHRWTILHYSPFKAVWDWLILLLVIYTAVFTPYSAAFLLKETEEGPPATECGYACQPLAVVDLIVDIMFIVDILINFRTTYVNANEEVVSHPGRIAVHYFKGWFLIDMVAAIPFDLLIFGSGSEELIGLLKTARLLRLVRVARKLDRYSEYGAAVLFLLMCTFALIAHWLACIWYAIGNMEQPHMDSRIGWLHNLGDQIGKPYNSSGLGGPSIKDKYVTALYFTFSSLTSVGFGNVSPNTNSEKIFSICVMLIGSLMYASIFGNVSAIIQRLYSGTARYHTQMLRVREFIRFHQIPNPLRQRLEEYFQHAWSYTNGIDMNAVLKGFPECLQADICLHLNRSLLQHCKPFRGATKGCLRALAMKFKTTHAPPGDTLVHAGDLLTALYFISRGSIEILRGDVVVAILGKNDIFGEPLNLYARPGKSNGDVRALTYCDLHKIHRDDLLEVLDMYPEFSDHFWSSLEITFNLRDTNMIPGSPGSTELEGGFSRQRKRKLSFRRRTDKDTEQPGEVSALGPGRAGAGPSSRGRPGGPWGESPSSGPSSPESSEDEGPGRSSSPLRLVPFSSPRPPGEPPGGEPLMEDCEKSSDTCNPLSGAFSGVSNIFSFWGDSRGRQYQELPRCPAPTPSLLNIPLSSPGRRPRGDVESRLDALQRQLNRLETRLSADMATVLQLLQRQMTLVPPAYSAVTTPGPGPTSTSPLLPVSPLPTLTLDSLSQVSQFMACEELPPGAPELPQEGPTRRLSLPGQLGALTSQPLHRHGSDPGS
# Assay: Human Ether-a-go-go-Related Gene (hERG) channel small molecule antagonists: fluorescence cell-based qHTS assay (AID 1671200);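 for activity change, negative = inhibition: hERG-expressing U2OS cells given a thallium stimulus after FluxOR II dye loading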
# Details: hERG-U2OS cells, FluxOR thallium flux fluorescence; series mostly up to 76.8 µM; activity change, negative = inhibition: at the top concentration
# Summary of the method: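 U2OS cells expressing the channel were plated at 1000 cells/well, incubated overnight at 37 C, then loaded with FluxOR II thallium-sensitive dye for 1 h at room temperature in the dark, with a further 10 min at room temperature before stimulation.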
SMILES,"activity change, negative = inhibition",Potency
C=C[Si]1(C)O[Si](C)(C=C)O[Si](C)(C=C)O[Si](C)(C=C)O1 (stereo not drawn),2.87% (inactive),
Nc1ccccc1Nc1ccccc1,1.52% (inactive),
Cc1ccccc1CCO,0.0483% (inactive),
N#Cc1ccc(CC(=O)c2cccc(C(F)(F)F)c2)cc1,,27.5 µM (active)
Cc1cc(N)n(-c2ccccc2)n1,-0.58% (inactive),
COc1cc(CNC(=O)CCCC/C=C/C(C)C)ccc1O,-6.77% (inactive),
CCc1c(C)[nH]c2c1C(=O)C(CN1CCOCC1)CC2 (stereo not drawn),0.429% [at 35.3 µM] (inactive),
COc1ccc(CN(CCN(C)C)c2ncccn2)cc1,-19.8% [at 35.3 µM] (inactive),
O=C(C1CCCCC1)N1CC(=O)N2CCCc3ccccc3C2C1 (stereo not drawn),3.66% [at 35.3 µM] (inactive),
CC(CN=Cc1ccccc1O)N=Cc1ccccc1O (stereo not drawn),-26.1% (inactive),
Nc1ncnc2c1ncn2[C@@H]1O[C@H](CO)[C@@H](O)[C@H]1O,6.03% [at 35.3 µM] (inactive),
CC(C)CCCCCOC(=O)CS,0.0197% (inactive),
Cc1ccc(S(=O)(=O)NC(=O)NC2CCCC2)cc1,2.41% [at 35.3 µM] (inactive),
CC1(COc2ccc(CC3SC(=O)NC3=O)cc2)CCCCC1 (stereo not drawn),-2.18% [at 35.3 µM] (inactive),
Cc1c(N=C=O)cccc1N=C=O,1.41% (inactive),
Clc1nc2ccccc2nc1Cl,40.7% (inactive),
c1ccc(CCNc2nc(-c3ccccc3)cs2)cc1,-15.2% [at 35.3 µM] (inactive),

SMILES,"activity change, negative = inhibition",Potency
CCc1ccc(C(=O)C(C)CN2CCCCC2)cc1 (stereo not drawn),-17.8% [at 35.3 µM] (inactive),
O=C(Cl)c1ccc(F)c(Cl)c1,5.9% (inactive),
O=C(OC1C[C@H]2CC[C@@H](C1)[N+]21CCCC1)C(O)(c1ccccc1)c1ccccc1 (stereo partly drawn),-4.41% [at 35.3 µM] (inactive),
Cc1ccc2ccccc2c1[N+](=O)[O-],-2.11% (inactive),
C[C@H]1C[C@H]2[C@@H]3CCC4=CC(=O)C=C[C@]4(C)[C@@]3(F)[C@@H](O)C[C@]2(C)[C@@]1(O)C(=O)COP(=O)(O)O,-0.615% (inactive),
CC(=O)OCC(=O)[C@@]1(O)CC[C@H]2[C@@H]3CCC4=CC(=O)C=C[C@]4(C)[C@@]3(F)[C@@H](O)C[C@@]21C,-6.65% [at 35.3 µM] (inactive),
CCN(CC)CC(=O)OCC(=O)[C@@]1(O)CC[C@H]2[C@@H]3CCC4=CC(=O)CC[C@]4(C)[C@H]3[C@@H](O)C[C@@]21C,3.19% [at 35.3 µM] (inactive),
O=C(O)c1ccc2c(c1)nc(C(=O)NC1CCN(C3CC3)CC1)n2Cc1cc(-c2ccc(Cl)s2)on1,-1.6% [at 15.8 µM] (inactive),
O=C(O)c1cc(C(=O)O)cc([N+](=O)[O-])c1,2.66% (inactive),
Cc1cc(SC2=C(O)C[C@@](CCc3ccc(N)cc3)(C(C)C)OC2=O)c(C(C)(C)C)cc1CO,5.64% (inactive),
O=C(Nc1ccccc1)c1cc([N+](=O)[O-])ccc1Cl,-8.54% (inactive),
CCCCCC1CCC(=O)O1 (stereo not drawn),1.37% (inactive),
CCOCCn1c(N2CCCN(C)CC2)nc2ccccc21,,7.56 µM (active)
C[C@H](CN1CCCC1)C(=O)c1ccc(C(F)(F)F)cc1,-12.4% [at 35.3 µM] (inactive),
Cc1cc(C)c(C)c(O)c1,18.8% (inactive),
COc1ccc(/C=C/S(=O)(=O)NC(=O)c2ccc(C)cc2Cl)cc1,7% (inactive),
